Experimental data as given in PubChem BioAssay (Tox21).
Several values for one entry are separate records, joined by “and”; a condition that tells them apart may be missing. Identical values can stand only once. Inconclusive results are not listed. A structure can be active in one record and inactive in another. Activity calls are given as the source filed them. Unless noted, calls come from the whole dose curve; as a rule, active = well fitted curve in the direction sought with a large enough effect in the repeat runs; inconclusive = weak or mixed curves; inactive = no such curve, though single readings can be large; an effect the other way counts as inactive or inconclusive.

Tests used:
[1] = qHTS assay to identify small molecule agonists of the hypoxia (HIF-1) signaling pathway - cell viability counter screen (AID 1224844; calls by dose curve; note: nearly all actives have a fitted effect of over 50% in size)
Summary of the method: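 HRE-bla ME-180 cells, 2,000/well in 0.5% dialyzed FBS medium, treated 17 h at 37C with compounds. Viability read in the same wells as the bla reporter, by CellTiter-Glo luminescence after 30 min at room temperature.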

[2] = qHTS assay to identify small molecule agonists of the hypoxia (HIF-1) signaling pathway (AID 1224846; active = well fitted activation curve with a large enough effect in the signal ratio in the repeat runs, not every such curve was filed as active; the % refers to the signal ratio)
Summary of the method: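 HRE-bla ME-180 beta-lactamase reporter cells in medium with 0.5% dialyzed FBS, pre-incubated 5 h then exposed to compounds 17 h at 37C, 5% CO2; reporter induction read with CCF4-AM FRET substrate.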

[3] = qHTS assay to identify small molecule antagonists of the estrogen related receptor (ERR) signaling pathway from Tox21 library (AID 1224848); note: nearly all actives have a fitted effect of over 50% in size
Summary of the method: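 Cells: ERR line, 2,000/well; 6 h preincubation 37 C/5% CO2. Cpd in DMSO via pin tool; 18 h, 37 C. ONE-Glo, 30 min RT, luminescence.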

[4] = qHTS assay to identify small molecule agonists of the estrogen related receptor (ERR) signaling pathway from Tox21 library (AID 1224849; calls by dose curve; note: nearly all actives have a fitted effect of over 15% in size); conditions: ERR reporter cell line, ONE-Glo luciferase, 18 h; at 92.4 µM (top of the series) unless noted
Summary of the method: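 ERR reporter cells (NTP line) pre-incubated 6 hours at 37 C, then exposed to compounds for 18 hours at 37 C. ONE-Glo luciferase luminescence was read after 30 minutes at room temperature.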

[5] = qHTS RealTime-Glo MT Cell Viability Assay in HepG2 cells - 24 hour (AID 1224867); note: nearly all actives have a fitted effect of over 50% in size
Summary of the method: (§1)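 Viability was tracked continuously by NanoLuc luminescence from prosubstrate reduced by living HepG2 cells, at successive time points over 40 h of compound exposure. Cells with reagent were preincubated 5 h at 37 °C before compound addition.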

[6] = qHTS RealTime-Glo MT Cell Viability Assay in HepG2 cells - 40 hour (AID 1224870); note: nearly all actives have a fitted effect of over 50% in size
Summary of the method: (§2)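 HepG2 cells mixed with RealTime-Glo MT reagents (NanoLuc plus cell-permeant prosubstrate) were seeded at 600 cells/well, incubated 5 h at 37 C/5% CO2, then pinned with compounds in DMSO; nonlytic luminescence tracked viability during 40 h treatment.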

[7] = A CellTox Green Cytotoxicity Assay to monitor cytotoxicity in HEK293 cells - 40 hour (AID 1224871); note: nearly all actives have a fitted effect of over 45% in size; note: potency is the fitted concentration of half-maximal effect
Summary of the method: (§3)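 HEK293 cells, 600/well, were preincubated 5 hours and then exposed to compounds at 37 C for up to 40 hours. A cell-impermeant cyanine dye staining dead-cell DNA was read by fluorescence at 0, 8, 16, 24, 32 and 40 h time points.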

[8] = qHTS RealTime-Glo MT Cell Viability Assay in HepG2 cells - 8 hour (AID 1224873); note: nearly all actives have a fitted effect of over 55% in size; note: potency is the fitted concentration of half-maximal effect
Summary of the method: as §2

[9] = qHTS RealTime-Glo MT Cell Viability Assay in HEK293 cells - 40 hour (AID 1224874); conditions: RealTime-Glo luminescence; max response: stronger effect = lower value; note: nearly all actives have a fitted effect of over 50% in size
Summary of the method: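 600 cells/well were plated with the nonlytic NanoLuc/prosubstrate reagent, pre-incubated 5 h, then given 23 nL of compound in DMSO. Incubation at 37 C for 40 h, with luminescence from viable-cell-reduced substrate read repeatedly from 0 h.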

[10] = A CellTox Green Cytotoxicity Assay to monitor cytotoxicity in HepG2 cells - 16 hour (AID 1224876); note: nearly all actives have a fitted effect of over 45% in size; note: potency is the fitted concentration of half-maximal effect
Summary of the method: (§4)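 HepG2 cells, 600/well, preincubated 5 h with CellTox Green dye, then exposed to Tox21 compounds in DMSO at 37 C for up to 40 h. Dead-cell DNA fluorescence read at the indicated time point.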

[11] = qHTS RealTime-Glo MT Cell Viability Assay in HepG2 cells - 32 hour (AID 1224877); note: nearly all actives have a fitted effect of over 55% in size
Summary of the method: as §1

[12] = A CellTox Green Cytotoxicity Assay to monitor cytotoxicity in HepG2 cells - 24 hour (AID 1224878); note: nearly all actives have a fitted effect of over 45% in size
Summary of the method: as §4

[13] = qHTS assay to identify small molecule agonists of H2AX (AID 1224845; active = well fitted activation curve with a large enough effect in the signal ratio in the repeat runs, not every such curve was filed as active; the % refers to the signal ratio)
Summary of the method: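 Wild-type CHO-K1 cells plated overnight, then exposed 3 hr at 37C to compounds at 15 concentrations (0.76% DMSO). Lysed, then HTRF anti-pH2AX(S139)-cryptate/anti-H2AX-d2 detection after 24 hr at room temperature; emissions 665 and 620 nm.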

[14] = qHTS assay to identify small molecule agonists of H2AX - cell viability counter screen (AID 1224847; calls by dose curve; note: top concentration of the series differs between compounds; nearly all actives have a fitted effect of over 30% in size)
Summary of the method: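 CHO-K1 cells plated overnight at 37C, then exposed 3 h at 37C to compounds at 15 concentrations (0.76% DMSO final). Viability by CellTiter-Glo luminescence after 30 min at room temperature.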

[15] = qHTS RealTime-Glo MT Cell Viability Assay in HEK293 cells - 32 hour (AID 1224868); note: nearly all actives have a fitted effect of over 50% in size; note: potency is the fitted concentration of half-maximal effect
Summary of the method: (§5)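 Viability tracked continuously by luminescence as live cells reduce a prosubstrate for NanoLuc; HEK293 cells preincubated 5 h, compound-treated at 37 C, and read at 0, 8, 16, 24, 32 and 40 h.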

[16] = A CellTox Green Cytotoxicity Assay to monitor cytotoxicity in HEK293 cells - 0 hour (AID 1224869); note: nearly all actives have a fitted effect of over 50% in size
Summary of the method: as §3

[17] = qHTS RealTime-Glo MT Cell Viability Assay in HEK293 cells - 16 hour (AID 1224872); note: nearly all actives have a fitted effect of over 50% in size; note: potency is the fitted concentration of half-maximal effect
Summary of the method: as §5

[18] = A CellTox Green Cytotoxicity Assay to monitor cytotoxicity in HEK293 cells - 24 hour (AID 1224875); note: nearly all actives have a fitted effect of over 45% in size
Summary of the method: as §3

[19] = A CellTox Green Cytotoxicity Assay to monitor cytotoxicity in HepG2 cells - 40 hour (AID 1224879); note: nearly all actives have a fitted effect of over 40% in size
Summary of the method: as §4
% is set by controls: 0 for no effect and ±100 for the full control effect.

COC(=O)c1c(Cl)c(Cl)c(C(=O)OC)c(Cl)c1Cl
inactive: Potency [1] | outcome [2] | Potency [3] | Potency [5] | Potency [6] | Potency [8] | max response [9] -27.2% | Potency [11] | Potency [12]
inactive and 38.9 µM (active): Potency [7]
4.6% (inactive) and 15.8% (active): activity change, positive = activation [4]
inactive and 77.6 nM (active): Potency [10]

O=C1OC(=O)C2CCCCC12 (stereo not drawn)
inactive: Potency [1] | outcome [13] | outcome [2] | Potency [14] | Potency [3] | activity change, positive = activation [4] -1.02% | Potency [5] | Potency [15] | Potency [16] | Potency [6] | Potency [7] | Potency [17] | Potency [8] | max response [9] 1.13% | Potency [18] | Potency [10] | Potency [11] | Potency [12] | Potency [19]

CN1CCN(c2cc3c(cc2F)c(=O)c(C(=O)O)cn3-c2ccc(F)cc2)CC1
inactive: Potency [1] | outcome [2] | Potency [14] | Potency [3] | activity change, positive = activation [4] -10.8% [at 42.5 µM] | Potency [5] | Potency [16] | Potency [6] | Potency [7] | Potency [17] | Potency [8] | max response [9] -0.934% | Potency [18] | Potency [10] | Potency [11] | Potency [12] | Potency [19]

O=C(O)CNC(=O)c1ccc([N+](=O)[O-])cc1
inactive: Potency [1] | outcome [13] | outcome [2] | Potency [14] | Potency [3] | activity change, positive = activation [4] 4.79% | Potency [5] | Potency [16] | Potency [6] | Potency [7] | Potency [17] | Potency [8] | Potency [18] | Potency [10] | Potency [11] | Potency [12] | Potency [19]

Cc1nc2c([nH]1)c(=O)n(C)c(=O)n2Cc1ccco1
inactive: Potency [1] | outcome [13] | outcome [2] | Potency [14] | Potency [5] | Potency [15] | Potency [16] | Potency [6] | Potency [7] | Potency [17] | Potency [8] | max response [9] 1.42% | Potency [18] | Potency [10] | Potency [11] | Potency [12] | Potency [19]

CC(=O)Nc1c(I)cc(I)c(C(=O)O)c1I
inactive: Potency [1] | outcome [13] | outcome [2] | Potency [14] | Potency [3] | Potency [5] | Potency [15] | Potency [6] | Potency [7] | Potency [17] | Potency [8] | max response [9] 7.77% | Potency [18] | Potency [10] | Potency [12] | Potency [19]

CCCCCOC(=O)CCCCC
inactive: Potency [1] | outcome [13] | outcome [2] | Potency [14] | Potency [3] | activity change, positive = activation [4] 0.374% | Potency [5] | Potency [15] | Potency [6] | Potency [7] | Potency [17] | Potency [8] | max response [9] 7.06% | Potency [18] | Potency [11] | Potency [12] | Potency [19]

O=C1CCCC(=O)C1
inactive: Potency [1] | outcome [13] | outcome [2] | Potency [14] | Potency [3] | activity change, positive = activation [4] -12.9% | Potency [5] | Potency [15] | Potency [6] | Potency [7] | Potency [17] | Potency [8] | max response [9] 1.44% | Potency [18] | Potency [10] | Potency [11] | Potency [12] | Potency [19]

CCOC(=O)CCC(C)=O
inactive: Potency [1] | outcome [13] | outcome [2] | Potency [14] | Potency [3] | activity change, positive = activation [4] 4.77% | Potency [5] | Potency [15] | Potency [6] | Potency [7] | Potency [17] | Potency [8] | max response [9] -9.25% | Potency [18] | Potency [10] | Potency [11] | Potency [19]

CC/C=C\CC/C=C/CO
inactive: Potency [1] | outcome [13] | outcome [2] | Potency [14] | Potency [3] | activity change, positive = activation [4] 5.28% | Potency [5] | Potency [15] | Potency [16] | Potency [6] | Potency [7] | Potency [17] | Potency [8] | max response [9] 6.89% | Potency [18] | Potency [10] | Potency [11] | Potency [12] | Potency [19]

CC(C)(C)c1ccc(O)c(O)c1
inactive: Potency [1] | Potency [14] | Potency [16] | Potency [6] | Potency [10] | Potency [12] | Potency [19]
active: Potency [15] 20.2 µM and 13.8 µM | Potency [7] 38.9 µM | Potency [17] 25.4 µM and 13.8 µM | Potency [8] 34.7 µM

O=[N+]([O-])c1ccc(F)cc1F
inactive: Potency [1] | outcome [13] | outcome [2] | Potency [14] | Potency [3] | activity change, positive = activation [4] 3.35% | Potency [5] | Potency [15] | Potency [16] | Potency [6] | Potency [7] | Potency [17] | Potency [8] | max response [9] 9.7% | Potency [18] | Potency [10] | Potency [12] | Potency [19]

C[N+](C)(C)CCCCCC[N+](C)(C)C
inactive: Potency [1] | outcome [13] | Potency [14] | Potency [5] | Potency [16] | Potency [6] | Potency [7] | Potency [17] | Potency [8] | max response [9] 3.71% and 1.42% | Potency [10] | Potency [12] | Potency [19]

CO[Si](CCCOCC1CO1)(OC)OC (stereo not drawn)
inactive: Potency [1] | outcome [13] | outcome [2] | Potency [14] | Potency [5] | Potency [15] | Potency [16] | Potency [6] | Potency [7] | Potency [17] | Potency [8] | max response [9] 0.892% and 6.22% | Potency [18] | Potency [10] | Potency [11] | Potency [12] | Potency [19]
